Experimental data taken from the supplement of paper PMC3334620.
Whole data set: some 33,000 sequences, median “E-score (-0.5 to 0.5)” near -0.016, cut for the highest 2% near 0.31. The list comes from a sample in which the highest values are over-represented; it also holds similar and randomly drawn sequences.

target: Cst6 (UniProt P40535); test: PBM E-score (8-mer binding enrichment) (E-score (-0.5 to 0.5)); higher = stronger / more preferred TF binding; conditions: protein concentration: 200 nM; construct: GST-DNA-binding domain
Sequence of UniProt P40535 (P40535 whole entry, the tested form may be a part): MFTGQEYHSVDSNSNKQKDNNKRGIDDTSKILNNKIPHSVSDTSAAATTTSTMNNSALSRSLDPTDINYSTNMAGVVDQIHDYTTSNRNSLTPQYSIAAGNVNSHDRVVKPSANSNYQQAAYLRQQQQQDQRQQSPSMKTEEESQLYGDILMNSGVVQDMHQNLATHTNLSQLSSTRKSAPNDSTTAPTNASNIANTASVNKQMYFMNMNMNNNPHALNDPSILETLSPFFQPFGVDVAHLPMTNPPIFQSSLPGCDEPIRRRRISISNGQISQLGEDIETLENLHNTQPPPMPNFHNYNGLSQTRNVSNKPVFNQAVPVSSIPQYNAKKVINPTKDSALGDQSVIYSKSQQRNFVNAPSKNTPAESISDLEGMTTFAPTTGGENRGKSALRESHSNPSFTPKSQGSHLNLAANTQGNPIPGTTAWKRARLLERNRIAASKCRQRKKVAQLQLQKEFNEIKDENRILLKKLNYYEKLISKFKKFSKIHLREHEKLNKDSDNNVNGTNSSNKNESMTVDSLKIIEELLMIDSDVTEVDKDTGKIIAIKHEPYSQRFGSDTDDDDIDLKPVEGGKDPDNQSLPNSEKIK
Experimental: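 Universal 'all 10-mer' protein binding microarrays (Agilent AMADID 015681) probed with GST-tagged S. cerevisiae TFs (full-length or DBD) made by in vitro transcription/translation (PURExpress), about 100-200 nM. Bound TF was detected with fluorescent anti-GST. Each ungapped 8-mer (which stands for itself and its reverse complement) is scored by the PBM enrichment score (E-score), a modified Wilcoxon-Mann-Whitney statistic from -0.5 to +0.5, computed with the Universal PBM Analysis Suite. Scale: above 0.35 generally sequence-specific binding.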

Sequence	PBM E-score
CGAAAAGA	0.313
ACAGGGGA	-0.218
ACATTTCC	0.13
ACCTAGTA	-0.284
TGAAATCA	0.322
ACTGATAT	0.109
TAATATGA	0.305
GAAACGCA	0.172
GGGATGTA	-0.0844
TCGACACA	0.108
ACATCAGG	0.163
AGGGCAGA	-0.248
ACGAACAC	0.138
ATACGTAT	0.376
TCGCGGCA	-0.0207
AGGGTGAG	-0.176
CTGCCGTA	0.0163
ACATGACA	0.274
GCAAATGC	0.0351
GTACATAA	0.085
TACCTACA	0.0531
AATTGTCG	0.0471
CAACGTTA	0.119
CTCACATC	0.0865
CAAATTAA	0.224

Sequence	PBM E-score
CGTCTACC	-0.0234
CAAGGCTC	-0.227
CCTAATTA	-0.00674
CATTCTGC	0.0305
GCAGGAGA	-0.202
AATCCGAG	-0.0702
CGATATAA	0.225
GTAAATAA	0.176
CACATCAG	-0.0727
CGGCTAGA	-0.038
CTATATTA	0.333
AACACCCA	-0.246
CGGTGACA	0.266
GACACCAC	-0.0664
AGTATATA	0.348
GGTCATGA	0.239
CGTGTGAG	0.0162
ACGCCGGG	-0.254
ATATGTCC	0.121
ATCGACCA	-0.228
GGGAAGAA	-0.0773
CTTACTGA	-0.0696
ATATTTTA	0.233
CTGACGTA	0.489
TTCTGCAA	0.138

Sequence	PBM E-score
TCGCGCGA	0.169
GCCGGCAA	-0.108
GGTCACCA	-0.148
ACATAATA	0.345
GCCGTGAA	0.184
GGGTTAAA	-0.06
ATAATTAA	0.322
GGACGGCA	0.25
AATTAATC	0.197
CTTATTAA	0.141
CTTATATC	0.291
GGACGGGA	-0.285
GAACGTCC	0.0008
CTAGTGAC	0.234
GAGATGCA	-0.071
AACATCAG	0.183
ACACACCT	0.0393
CGTGACAA	0.108
AGGAGCTG	-0.256
CCGGCACG	-0.1
CGCTGGAC	-0.297
ATGACAAC	0.302
CACGGCAG	0.142
CGCGGCAC	0.324
CCGTACTC	-0.113

Sequence	PBM E-score
AAAAGGTA	-0.0898
AGCGTCCT	-0.276
GTATAATA	0.288
CAATAAGA	0.181
AAACGCAA	0.254
ACGCTATC	0.093
GTCGTCAC	0.425
TTACATAA	0.433
ATCATTAA	0.28
CGTAATGA	0.402
GAACGTTA	-0.124
TAAGATAA	0.159
TATATAAA	0.298
AAGGCACT	-0.0255
ATATTACG	0.415
AATGTCAT	0.356
AGATGATA	0.211
AGGCGCGA	0.205
CTAACTAG	0.0585
ACTCCTTC	-0.234
ATTATTAC	0.339
ACGATCAA	0.135
ATAGTGAC	0.392
ACGCAATA	0.349
GTAATCAC	0.225

Sequence	PBM E-score
ATGCGGCG	0.343
AGTTACGC	0.0936
CCCGTTCC	-0.132
CCACGGCA	0.235
CATATATC	0.121
GCATTACA	0.187
GCTGTCAC	0.0464
AGCGGCAT	0.273
CTCACCGA	0.048
ATACGGCC	0.138
AGCGTCAT	0.423
TAGTGACA	0.338
TTCACCAA	0.124
AGCTACTC	-0.274
ATTTATTA	0.357
GTGACGAA	0.454
TCAGGGAA	-0.141
CCTTCCGA	-0.149
ACGCGAGG	0.0628
ATCATAGA	0.246
TGATATCA	0.426
AGATCATG	0.137
AGTCAATA	0.0835
CTCCAGAC	-0.158
AGTAATAA	0.302

Sequence	PBM E-score
ACAACCAG	0.0122
AGGGCATC	-0.0843
ACCGTCCA	-0.185
GCCGCCGA	0.0801
AGGTCCAT	-0.0689
TGAGCTCA	0.374
ATGACACA	0.349
CTTGTTAC	0.0412
GAGTCATA	0.144
ACATTAAA	0.198
AATTAATA	0.39
TGATGACA	0.368
ATACCACG	0.128
CCGGATCG	-0.134
ACACGTAA	0.366
AGCCGCAT	0.338
AATTACAC	0.116
AAGCGTGA	0.141
GTTTTAAA	0.196
ATTAAGCG	0.108
ACACGGAC	-0.00107
AACTGAAG	0.0725
GTGTATGA	0.186
AACAAGTT	0.0438
CGGCGCGA	0.35

Sequence	PBM E-score
GGTGCGTA	-0.062
GGTCAACA	-0.0567
GTGAGTTA	0.0284
CAACGTAC	0.0567
GATGTAAC	0.341
GGCCCTCA	-0.266
TACTAATA	0.222
CACCGTCA	0.314
GATTAATA	0.261
ATTGCGTG	0.154
AAATGACT	0.0956
CGAGCTCA	-0.0803
ATACGTCC	0.061
ATTACGGA	0.154
ATCATTAG	0.19
CATGATGG	-0.0379
ACGTATAA	0.309
CACGGCGC	0.357
AGGCGCCG	0.325
ACATGTCA	0.275
GACGTACC	0.349
ATCATTAC	0.375
AGCTAAAG	-0.0194
GGGTGCCA	-0.137
AACTCGAG	-0.0652

Sequence	PBM E-score
GAGGCGAA	0.0301
CGATACTA	0.1
ATGTCTGG	-0.0099
AATCCATA	0.0862
ACGCGGCT	0.248
CCAGGCTC	-0.28
CAGCCCAC	-0.191
ACATCCCC	-0.119
GATATATA	0.304
AGTATGAG	0.0817
GTGCCGGA	-0.104
GCGTGACA	0.255
ATATAAAT	0.321
TGATGCAA	0.418
GGCAGGCA	-0.193
CATATTAA	0.234
GGTCGTCA	0.272
CGCGTCAG	0.0126
GCGCAATA	-0.079
AGCCTTAT	-0.0913
ACGTCAGT	0.472
GATGATCA	0.171
AAACATCA	0.268
CTAAGACA	0.0903
CGACGTCA	0.491

Sequence	PBM E-score
CCATGGCG	0.102
AAGGAGAG	-0.258
CTGTAAGA	0.0332
GACGTGAA	0.142
ATAGTCGA	0.168
CAGGGCCC	-0.335
ACGCCGAC	0.0423
TCTTGCCA	-0.0736
TTTAAAAA	0.0985
CACTTGGC	-0.08
AGTCTAGA	-0.124
CGATATCA	0.145
ACGTATGG	0.158
AATTTCGG	0.127
TCAGGAAA	0.053
AAGCCCGG	-0.209
CAGGGTTA	-0.124
CCTCGTCC	-0.35
TCGCGCCA	-0.0121
ATGTCATA	0.442
CATGACTC	0.0297
AGTGTGCC	-0.088
GGGCTCAA	-0.174
AGTGACTC	0.0809
TCCTTGAA	-0.0366

Sequence	PBM E-score
GTTGGACA	-0.0168
ACGCCGCA	0.336
GGGACGTA	0.0851
GTATACCA	-0.051
GGATATCA	-0.0151
CATACGTA	0.383
CTACCACA	-0.155
ACCGGGTG	-0.19
AACAATCA	0.287
TCTCGGCA	-0.0951
AATGATGG	0.186
CGGGTTCA	-0.134
AGTGACGC	0.438
AGATGTAA	0.27
CACACGGC	0.293
CGATGTCA	0.319
ACCCACGT	0.0287
ACGGCGAC	0.217
CGTGATGA	0.297
GTCATATA	0.377
GACTGCTC	-0.26
AAATGAAA	0.322
CGTAATAA	0.325
CTGACAGC	-0.148
AGAAAGCT	0.0476

Sequence	PBM E-score
AATAATAC	0.197
TATCATAA	0.144
ATAACGAA	0.217
GTAGTGAC	0.332
ACCGCAGG	-0.104
AATCGTCC	-0.00977
GATAGTAA	0.14
AGCGGTCC	-0.134
ATATTACA	0.248
CATGACAG	0.118
GTCTCCCA	-0.244
GAGCAGGA	-0.154
CCAGACCG	-0.0843
CAGACAGC	-0.185
CTGATGAC	0.292
ACAAGAAA	0.237
CTTCGATA	0.178
GCGTCACA	0.417
ACTGGGCA	-0.16
ATTTCAGC	0.00693
ATTCACAC	0.134
AAACAAAA	0.219
ACCGTAAG	0.109
AACTGTGT	0.0284
CGGAGAGC	-0.0924

Sequence	PBM E-score
GGGCCGCA	-0.0641
AGCGCCGG	-0.102
CTCCTGGC	-0.195
ACTAAAGC	0.0156
GAACGGTC	-0.223
GATAGCGC	-0.152
ATTGATTG	0.237
CAGCTGCC	-0.146
CTTACGCC	0.193
ATCATTTC	0.246
TTCCAAAA	0.0844
GCGGTGCC	-0.0111
GGGAGTAC	-0.226
GAAATTAA	0.334
CATCGTCA	0.372
CATAAGCA	-0.0945
AAACAGGC	-0.0905
AGTCTCAA	-0.217
ACCTATTA	0.0751
ACGTCAGG	0.413
AATACGGC	0.324
AACGTCAT	0.489
ACCGCAAC	0.0509
GGAGGTAA	-0.0533
ACAATGAT	0.269

Sequence	PBM E-score
GTTATAAA	0.269
CTATATAA	0.147
GGCTACAC	-0.0907
TACGTCCA	0.0953
GTTTAATA	0.202
AACGGCAC	0.343
CGCATCCC	-0.216
TCAGCGCA	-0.176
AACGTAAC	0.329
ATTTTTTA	0.325
AAGACGCC	-0.00396
CTACCGTA	0.0736
ATTACACG	0.205
TCTAACCA	0.057
TCATTAAA	0.352
AGTCAAAT	0.0827
ATTCGTCA	0.423
ACATCATA	0.443
CCACTTCA	-0.197
ACGTAACG	0.39
AGTATGAC	0.354
ACGTATTA	0.33
AATTCGTC	0.316
AAACCCGT	0.0445
ATATGTCG	0.185

Sequence	PBM E-score
CGGCGCCA	0.161
GATTGCGC	0.0307
ACGTGACT	0.00931
AATATTGC	0.257
ATCATCAG	0.259
AATATAAA	0.331
CCTCCCTC	-0.162
ATGACAAG	0.134
ACTCGTGC	-0.103
ACCGTTCG	0.0621
ATCGGCAT	0.23
TCGGCGCA	0.071
CCATCAAG	-0.165
GGCGTCCC	-0.225
AACGCAAG	0.00296
CGCCCACC	-0.0447
GACATCCC	-0.0212
AGGGCGGG	-0.0957
AATGACCT	0.25
